# Laboratory results taken from ChEMBL document CHEMBL3988442, “University of Dundee, Small-Polar-MMV Screening Library” (2021).
# Target: T1, Arginase-2, mitochondrial (Homo sapiens) (UniProt P78540)
# T1 sequence (whole entry): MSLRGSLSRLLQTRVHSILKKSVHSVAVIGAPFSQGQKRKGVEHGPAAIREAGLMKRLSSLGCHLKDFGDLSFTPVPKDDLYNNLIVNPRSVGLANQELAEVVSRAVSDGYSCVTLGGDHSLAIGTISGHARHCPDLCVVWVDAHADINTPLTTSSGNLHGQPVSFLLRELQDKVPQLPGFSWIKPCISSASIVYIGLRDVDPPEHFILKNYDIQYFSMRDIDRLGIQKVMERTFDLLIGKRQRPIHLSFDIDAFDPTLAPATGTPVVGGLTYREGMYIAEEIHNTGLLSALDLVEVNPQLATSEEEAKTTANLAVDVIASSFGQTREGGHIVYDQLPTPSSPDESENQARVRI
# Test: in vitro enzyme assay to detect the production of urea directly proportional to the activity of Arginase II
# Format: functional
# Design: scale not given: in the data most compounds retested in dose-response had high values
# Conditions: 30 µM
row,SMILES,Percent Effect [%]
1,Cc1cc(F)c(C(C(=O)O)N2CCN(Cc3ccccn3)CC2)cc1Cl (stereo not given),5.95
2,CN(Cc1cccnc1)C1CC2(CCN(Cc3cccnc3)CC2)C1,-12.4
3,COc1ccccc1Oc1ncccc1CNC(=O)[C@@H](N)[C@@H](C)O,3.78
4,COc1ccc(C(=O)N(CCC#N)Cc2ccccn2)cc1,1.62
5,CC(C)(C)OC(=O)Cn1cccc(S(=O)(=O)N2CCCC2)c1=O,7.03
6,c1ccc(OC2COC3(CCN(Cc4ccccn4)CC3)C2)cc1 (stereo not given),0.54
7,CN(Cc1ccco1)[C@@H]1CN(CC2CCOCC2)[C@@H]2CCCO[C@H]12,4.87
8,COc1ccc(C(=O)N2C[C@@H](C(=O)O)[C@H](c3ccccc3)C2)c(C)c1,-7.03
9,O=C(c1coc(CN2CCN(c3ccccc3F)CC2)n1)N1CCCC1,3.78
10,CNC(=O)[C@@H]1C[C@H]2CN(C(=O)c3ccco3)C[C@H]2N1C(C)C,9.19
11,COc1ccccc1Oc1ncccc1CNC(=O)[C@@H](N)CCO,-12.4
12,Cc1cccc(OCC(O)CN2CCN(c3nccs3)CC2)c1 (stereo not given),3.78
13,NC(=O)CN1CCC(c2cncc(-c3cccc(Cl)c3)n2)CC1,2.7
14,OC(CN(Cc1ccccc1)Cc1ccccn1)c1cccs1 (stereo not given),11.3
15,O=C(O)C(c1ccc(Cl)c(F)c1)N1CCN(Cc2ccccn2)CC1 (stereo not given),5.95
16,Cc1noc(C)c1CN1C[C@@H](N(C)Cc2ccco2)[C@H]2OCCC[C@H]21,7.03
17,COc1ccc2c(c1)OCC(CNC(=O)c1cnc(O)cn1)C2 (stereo not given),10.3
18,Cc1cccc(NC2CCc3c2[nH]c(=O)n(C2CCCCC2)c3=O)c1C (stereo not given),-0.54
19,Cc1nn(C)cc1C(=O)N1CCCC(c2nccn2Cc2cscn2)C1 (stereo not given),-12.4
20,COc1ccc2c(c1)OCC(CNC(=O)c1cc[nH]c1C)C2 (stereo not given),8.11

row,SMILES,Percent Effect [%]
1,CC(C)c1ncc(CN2CCOC(C(=O)Nc3ccccc3)C2)cn1 (stereo not given),3.78
2,COc1ccc(C2SC(C)=Nc3c2c(=O)[nH]n3C2CCCC2)cc1O (stereo not given),2.7
3,CNC(=O)[C@H]1C[C@@H]2CN(C(=O)c3ccsc3)C[C@@H]2N1S(C)(=O)=O,8.11
4,CN1CCC(c2cncc(-c3cccc(Cl)c3)n2)CC1,4.87
5,Cc1ccc([C@@H]2CN(S(=O)(=O)Cc3ccccc3)C[C@H]2N(C)C)cc1,1.62
6,CNC(=O)[C@H]1C[C@@H]2CN(C(=O)c3ccccn3)C[C@@H]2N1S(C)(=O)=O,8.11
7,OC(COc1ccccc1)CN1CCN(c2nccs2)CC1 (stereo not given),4.87
8,CNC(=O)[C@H]1C[C@@H]2CN(C(=O)c3ccncc3)C[C@@H]2N1S(C)(=O)=O,4.87
9,CN(CC(=O)N1CCCC1c1noc(C2CC2)n1)C1CC1 (stereo not given),5.95
10,CCc1nc(C)c(C(=O)NCC2COc3cc(OC)ccc3C2)o1 (stereo not given),5.95
11,COC(=O)CCNC(=O)c1cc(Br)c2c(c1)OCCO2,5.95
12,Cn1cc(CC2CCN(C(=O)NCc3csc(C4CC4)n3)C2)cn1 (stereo not given),7.03
13,Cc1ccc2c(c1)CCC2NCc1c(C)nn(CCO)c1C (stereo not given),3.78
14,CC1=Nc2c(c(=O)[nH]n2C2CCCC2)C(c2ccc(C(=O)O)cc2)S1 (stereo not given),7.03
15,CC1=Nc2c(c(=O)[nH]n2C2CCCC2)C(c2ccc(O)cc2)S1 (stereo not given),5.95
16,Cc1nn(CCO)c(C)c1CNC1CCCCc2ccccc21 (stereo not given),3.78
17,COc1ccccc1Oc1ncccc1CNC(=O)[C@H](C)O,4.87
18,OC(CN(Cc1ccccc1)Cc1cscn1)c1cccs1 (stereo not given),8.11
19,CN(C)c1ncccc1NC(=O)C1CN(Cc2ccccc2)CCO1 (stereo not given),-8.11
20,O=C(NCc1ccncc1)N(Cc1ccc(F)cc1F)C1CC1,3.78
